Vaccinia mCherry: inhibitors of vaccinia virus infection (mCherry reporter signal); Vaccinia virus mCherry reporter infection, fluorescence; Potency, µM (doses to about 36.5 µM), for the others: top-dose activity change, negative = inhibition, most hits filed as inhibitors; 310,000 compounds, 0.63% hits; AID 720579; calls by dose curve; tested in A549 cells; also: potency is read from the fitted curve at half-maximal effect; nearly all actives have a fitted effect of over 35% in size
HCMV antiviral: inhibitors of human cytomegalovirus | activity change, negative = inhibition, % at 57.5 µM | HFF cells, HCMV-luciferase reporter, 72 h; stronger effect = lower value | 410,000 compounds, 4.5% hits; in the data active = activity change below about -60%; inconclusive = no clear call, values can overlap the other calls; inactive = above about -39%
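Compounds were evaluated in HFFs infected with an HCMV luciferase reporter virus (MOI 1 PFU/cell). Luciferase in lysates collected 72 h post infection served as the replication measure.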
Sm TGR block: inhibitors of Schistosoma mansoni thioredoxin glutathione reductase. AID 485364. 360,000 compounds, 3% hits. Potency, µM (highest dose often 114 µM), without a hit: at the top dose activity change, negative = inhibition, most hits filed as inhibitors. purified TGR, DTNB reduction, TNB absorbance 405 nm. Q962Y6; also: potency is read from the fitted curve at half-maximal effect; nearly all actives have a fitted effect of over 60% in size
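Kinetic colorimetric format: TGR-catalysed, NADPH-driven DTNB reduction monitored via TNB absorbance. Enzyme dispensed at 20 nM; compound exposure 15 min at room temperature before reaction start.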
VACV Venus inh: inhibitors of vaccinia virus (Venus reporter). Vaccinia virus Venus reporter expression, fluorescence. Potency, µM (titrated, usually from 36.5 µM), for inactives: at the top dose activity change, negative = inhibition, hits mostly inhibitors. 330,000 compounds, 0.46% hits. AID 720580; calls by dose curve; tested in A549 cells; also: potency is read from the fitted curve at half-maximal effect; nearly all actives have a fitted effect of over 30% in size
FMDV inh: antivirals against foot and mouth disease virus; FMDV antiviral cell-based qHTS; Potency, µM (top dose mostly 57.9 µM), for the others: top-dose activity change, negative = inhibition, usual class: inhibitors; 410,000 compounds, 1.2% hits; AID 1159524; calls by dose curve; tested in HEK293T cells; also: read-out not given here; potency is read from the fitted curve at half-maximal effect; nearly all actives have a fitted effect of over 45% in size
HCV inh: blocks hepatitis C virus; AID 651820; Huh7.5.1 HCVcc-Cre infection, luciferase reporter, 44 h; 340,000 compounds, 3.4% hits; Potency, µM (doses to about 41.8 µM), inactives show top-dose activity change, negative = inhibition, usual class: inhibitors; also: potency is read from the fitted curve at half-maximal effect
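Seed cells (1,000/well) for 4 h; treat with compound and infect with HCVcc-Cre, moi about 0.5. Incubate 44 h, then detect luciferase activity.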
* marks the source's active call; other numbers are inactive results; i = inactive; ? = inconclusive; . = not tested or not shown; [ ] = dose if it differs, or a comment. In the library only some 9.3% were active in any assay of this set; here they are far more common. Unless noted, calls follow the shape of the dose curve; as a rule, active = well fitted curve in the direction sought with a large enough effect; inconclusive = small, poorly fitted or top-dose-only effect, or another doubt; inactive = no such curve, though single readings can be large; an effect the other way counts as inactive or inconclusive. % is scaled to controls: 0 for no effect and ±100 for the full control effect.

SMILES | Vaccinia mCherry | HCMV antiviral | Sm TGR block | VACV Venus inh | FMDV inh | HCV inh
CC(=O)c1cccc(NC(=O)CSc2nnc(C(C)N(C)C)n2-c2ccc(F)cc2)c1 (configuration not stated) | -23% | 3 | 18% | -12% | 8% | 8%
Clc1ccc(C2Nc3cccc4cccc(c34)N2)cc1 | ? | 47 | 16µM* | 1% | 7% | 5%
Cc1cccc2c1-c1sc(C(=O)NCCCN3CCN(c4cccc(Cl)c4)CC3)cc1CO2 | -11% | -75* | 0% | -16% | -32% | .
CCCCNCCOCCOc1ccc(Cl)cc1Br | -18% | -23 | -8% | -20% | -25% | ?
Cc1ccc(S(=O)(=O)NC(CC(C)C)C(=O)NCCCn2nc(C)cc2C)cc1 (configuration not stated) | . | 43 | -21% | . | 13% | 7%
Cc1ccccc1NC(=O)Nc1nc(CN(C)C)cs1 | 6% | -9 | . | -4% | 1% | .
COC(=O)c1ccc(NC(=O)C[n+]2ccccc2)cc1 | i | 19 | -25% | -1% | 5% | 10%
Cc1occc1C(=O)Nc1cccc(-c2nc(CNC(=O)c3ccc4ccccc4n3)c(C)o2)c1 | -3% | . | . | -21% | -8% | .
O=C1c2ccccc2C(=O)N1CCCCc1cn(C[C@H]2CC[C@@H]([C@@H]3CC[C@H](Cn4cc(CCCCN5C(=O)c6ccccc6C5=O)nn4)O3)O2)nn1 | -9% | 12 | . | -4% | 25µM* | ?
Cc1ccc(C(=O)N[C@H](C(=O)Nc2cccc(S(=O)(=O)N3CCOCC3)c2)C(C)C)cc1 | i | -13 | . | -13% | 3% | .
CCN(CC)S(=O)(=O)c1ccc2[nH]cc(C(=O)NCCN3CCCCC3C)c(=O)c2c1 (configuration not stated) | -7% | 6 | 0% | -4% | -3% | 9%
CC1(C)Oc2ccc3ccc(=O)oc3c2C[C@H]1O | i | 47 | 21% | -7% | 5% | 6%
CCOC(=O)C1=CN(CC)S(=O)(=O)NC1c1ccc2ccccc2c1 (configuration not stated) | -20% | -6 | . | -7% | -24% | -27%
c1cnc2nc3c4ccccc4c4ccccc4c3nc2c1 | -15% | 88 | . | -10% | -8% | 2.8µM*
Cc1ccc(OCCC(=O)Nc2ccccc2C(=O)N2CCCCC2)cc1 | -14% | 2 | 4% | -14% | -1% | 9%
Cc1ccc(CNC(=O)c2ccc(CS(=O)(=O)c3ccccc3)o2)cc1 | . | -61* | -14% | . | ? | -28%
O=C1/C(=C/c2cccnc2)SC(=S)N1C1CCS(=O)(=O)C1 (configuration not stated) | -10% | ? | -2% | 2% | 14µM* | 1%
CCn1ncc(/C=C/C(=O)Nc2c(C)nn(Cc3ccc(Cl)cc3Cl)c2C)c1C | -17% | -103* | -8% | -28% | -28% | ?
COc1ccc(/C=N\NC(=O)/C(=C\Nc2nccc(C)n2)NC(=O)c2ccccc2)cc1 | . | -11 | -13% | -8% | -18% | -3%
COc1ccccc1N1CCN(Cc2cc(C)c(C)cc2O)CC1 | i | -20 | -1% | -3% | ? | ?
COc1ccc(-c2csc(Nc3cc(C)ccn3)n2)cc1OC | ? | -11 | ? | -26% | -55% | 10µM*
COc1ccc(C(C(=O)NC2CCCC2)N(Cc2ccccc2)C(=O)c2snc(C(N)=O)c2N)cc1OC (configuration not stated) | -9% | 42 | -12% | 0% | -4% | 2%
COCCCN(C(=O)CCOc1ccc(C(C)(C)C)cc1)c1c(N)n(Cc2ccccc2)c(=O)[nH]c1=O | -29% | . | 2% | -14% | -18% | -22%
O=S(=O)(c1ccc(Cl)c(NC(=S)Nc2ccccc2N2CCOCC2)c1)N1CCOCC1 | -8% | -16 | 35µM* | -3% | -23% | 3%
CCc1ccc(C(=O)Nc2ccc(OC)c(S(=O)(=O)N3CCOCC3)c2)cc1 | -25% | -89* | 13% | -20% | ? | 8.9µM*
SMILES | Vaccinia mCherry | HCMV antiviral | Sm TGR block | VACV Venus inh | FMDV inh | HCV inh
O=C(CCCCC(=O)NN=Cc1ccccc1O)NN=Cc1ccccc1O | 3.2µM* | 12 | . | -13% | 5% | ?
CN(CCO)c1cc(N2CCN(C(=O)c3ccco3)CC2)c2nonc2c1[N+](=O)[O-] | -9% | 71 | ? | -12% | -23% | -6%
COc1ccc(C2CC(c3ccccc3Br)=NN2c2ccc(S(N)(=O)=O)cc2)cc1 (configuration not stated) | ? | 18 | . | ? | 0% | 11µM*
N#CC1=C(N)OC2=C(CCC/C2=C/c2ccoc2)C1c1ccoc1 (configuration not stated) | . | . | 18µM* | . | . | 4%
CC(=O)N1CCCc2cc(S(=O)(=O)N(C)Cc3ccccc3)ccc21 | i | -27 | -8% | -17% | -19% | 35µM*
COc1cc(/C=C2\SC(=S)N(CCC(=O)NC3CCCC3)C2=O)cc(OC)c1OC | -5% | 18 | -1% | -7% | ? | ?
CCc1ccc(-c2nc(CSCC(=O)N3CCN(c4ncccn4)CC3)c(C)o2)cc1 | ? | ? | -20% | ? | 22µM* | ?
O=C(NC1CCCc2c1cnn2-c1ccccc1F)c1ccccn1 (configuration not stated) | . | -98* | 8% | . | -21% | ?
COc1ccc(NC(=O)CN(C)C2CCCCC2)c([N+](=O)[O-])c1 | i | ? | 10% | -8% | -13% | 9%
CCc1c(C2CC2)ncn1Cc1cccc(-c2ccccc2)c1 | -7% | -99* | . | -22% | ? | .
COc1ccc(Nc2oc(COc3ccccc3OC)nc2C#N)cc1 | -12% | -80* | 18µM* | -3% | 11% | -1%
CCN(C(=O)CCS(=O)(=O)c1cccc2nonc12)c1ccc(C)c(C)c1 | -12% | -19 | 40µM* | -20% | 13% | 9%
Cc1ccc(CNS(=O)(=O)c2c(C)[nH]c(C)c2C(=O)N2CCCCC2)cc1 | 11%[7.34 µM] | -11 | 1% | 0%[7.34 µM] | 20% | 4%
Cc1ccc([C@H]2C[C@H](n3cc(COC(=O)c4ccccc4)nn3)[C@@H](O)CN2CC2CCCCC2)cc1 | -11% | 22 | . | -11% | -14% | .
Cc1cccc(N2C(=O)/C(=C/c3cccnc3)SC2=S)c1 | i | 16 | -1% | -13% | -16% | -2%
O=C(Nc1ccc(C(=O)N2CCC(N3CCOCC3)CC2)cc1)c1ccc(Br)o1 | -6% | 6 | 32µM* | -6% | -13% | -11%
COc1ccc(Cn2c(C(=O)O)c(CNCc3ccccc3F)c3ccc(OC)cc32)cc1 | -11% | -76* | -2% | -7% | 16% | .
COc1cccc(COc2cc3ccccc3nc2C)c1 | . | -79* | 10% | . | ? | 5.6µM*

Bioassay records (PubChem)
